In PubChem BioAssay AID651597 (National Center for Advancing Translational Sciences (NCATS), 2012):
Out of some 1,100 compounds screened, about 390 (35%) were called active. About 30% were inconclusive and are not listed. This is one part of the list. Unmarked numbers belong to inactive results. The call rests on the fitted dose curve; in most records, active means well fitted inhibition curve with a large enough effect; inconclusive means small, poorly fitted or top-dose-only effect; inactive means flat fitted curve, though single readings scatter.

Biological target: Luciferin 4-monooxygenase (Photinus pyralis) (UniProt P08659)
Assay: qHTS of Nrf2 Activators: Hit Validation in Secondary FLuc Assay; further: nearly all actives have a fitted effect of over 65% in size
Conditions: firefly luciferase inhibition counter-screen, luminescence; series mostly up to 57.5 µM; activity, negative = inhibition: at the top concentration
Procedure, shortened: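 Counter-screen on purified firefly luciferase with ATP and D-luciferin at Km concentrations; compounds flagged if they inhibit the enzyme, indicating possible reporter stabilization rather than ARE activation.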
On the % scale 0 is the no-effect control and ±100 the full control effect; potency means the concentration at half of the fitted maximal effect.

Row | Structure (SMILES) | activity, negative = inhibition [%] | Potency
1 | O=C(Nc1nc2ccsc2c(=O)s1)c1ccco1 | – | 10.7 µM (active)
2 | O=c1oc2ccc(Br)cc2cc1-c1nc2ccccc2o1 | -2.54 | –
3 | COc1ccccc1C(=O)NCc1nc2cccnc2n1Cc1ccc(F)cc1 | 2.77 | –
4 | CNc1nc(N)c([N+](=O)[O-])c(Nc2cccc(Cl)c2)n1 | 5.42 | –
5 | COc1cccc(NC(=O)c2nc(SC)ncc2Cl)c1 | -0.657 | –
6 | COc1cc(NC(=S)Nc2ccccn2)c(OC)cc1Cl | -25.7 | –
7 | O=S(=O)(c1ccc(F)cc1)c1snnc1-c1ccccc1 | -23.6 | –
8 | Cn1c(NCc2ccc3occc3c2)nc2cc(-c3cccc(C(F)(F)F)c3)sc2c1=O | -5.21 | –
9 | COc1ccc(C2NC(=S)NC3=C2CCCC3=C2SCCS2)cc1 (centres undefined) | -29.4 | –
10 | Cc1cc(C)c(-n2c(SCCS(=O)(=O)c3ccc(F)cc3)n[nH]c2=O)c(C)c1 | 3.41 | –
11 | CCCN(C(=O)c1ccco1)c1nnc(-c2ccccc2C)s1 | – | 6.75 µM (active)
12 | COc1ccccc1NC(=O)C(=O)Nc1ccccn1 | – | 1.69 µM (active)
13 | Cc1ccc(S(=O)(=O)c2nc(S(C)(=O)=O)sc2N2CCOCC2)cc1 | 7.7 | –
14 | O=C(Nc1c(O)c2ccccc2[nH]c1=O)c1ccco1 | -21.5 | –
15 | COc1ccc(-c2cc3ccccc3oc2=O)cc1NC(=O)c1ccc([N+](=O)[O-])o1 | -25.2 | –
16 | CC(C)OC(=O)c1cn(-c2ccccc2)nc1-c1ccco1 | – | 6.75 µM (active)
17 | N#C/C(=C\C=C\c1ccccc1)C(=O)NCc1cccnc1 | -7.08 | –
18 | COc1ccc(Cl)cc1C(=O)O/N=C(\N)c1ccccn1 | – | 10.7 µM (active)
19 | O=C(CN1CCN(Cc2ccccc2)CC1)N/N=C\C=C/c1ccco1 | -3.19 | –
20 | Cc1cc(C)c(C#N)c(OCC(=O)c2ccccc2)n1 | 4.68 | –
21 | Oc1ccccc1C=NN=Cc1c(O)ccc2ccccc12 | – | 3.01 µM (active)
22 | O=C(Nc1ccc2ccccc2c1)c1ccc(Br)o1 | – | 1.2 µM (active)
23 | COc1ccccc1NC(=O)/C(C#N)=C/C=C/c1ccco1 | -4.16 | –
24 | O=C(NN/C(=N/S(=O)(=O)c1ccc(Cl)cc1)c1ccccc1)c1cccc(Cl)c1 | – | 3.01 µM (active)
25 | COc1ccc(Sc2cnn(-c3ccccc3)c(=O)c2Cl)cc1 | -21 | –

Row | Structure (SMILES) | activity, negative = inhibition [%] | Potency
26 | O=[N+]([O-])c1cc(-c2nc(-c3ccccc3)no2)ccc1NCc1cccnc1 | – | 4.78 µM (active)
27 | O=C(Cn1cnc2ccccc21)N/N=C/C(Br)=C/c1ccccc1 | -29.9 | –
28 | O=C1C2C3C=CC(C4CC34)C2C(=O)N1/N=C/c1ccc([N+](=O)[O-])o1 (centres undefined) | -29.9 | –
29 | O=C(Nc1nnc(-c2ccccc2F)s1)C1CCCO1 (centres undefined) | – | 10.7 µM (active)
30 | Cc1cc(=O)n2nc(-c3ccccc3)sc2c1C#N | – | 23.9 µM (active)
31 | CC(C)N1C/C(=C/c2cccnc2)C(=O)/C(=C/c2cccnc2)C1 | -1.87 | –
32 | c1ccc(N=NC2=NN(c3ccccc3)CS2)cc1 | – | 2.13 µM (active)
33 | COc1ccccc1CNC(=O)COC(=O)c1cc(-c2ccco2)nc2ccccc12 | – | 5.36 µM (active)
34 | O=C(NCc1ccco1)c1cccnc1-c1nc2ccccc2s1 | – | 10.7 µM (active)
35 | Cn1c(NC(=O)/C=C/c2ccccc2)cc(=O)n(C)c1=O | – | 8.49 µM (active)
36 | O=C(CSc1nnc(-c2ccco2)c(-c2ccco2)n1)c1ccccc1 | – | 2.69 µM (active)
37 | COc1cc(Cl)cc(/C=C/c2ccc3cccc(O)c3n2)c1OC | – | 9.53 µM (active)
38 | Cn1c(=O)n(C)c2cc(NC(=O)c3cccc([N+](=O)[O-])c3)c(Br)cc21 | 3.58 | –
39 | COc1cc2c(cc1Cl)/C(=C\CCN(C)C)c1ccccc1S2 | -23.3 | –
40 | Cc1csc(NC(=O)Nc2ccccc2[N+](=O)[O-])n1 | – | 2.69 µM (active)
41 | N/C(=N\OC(=O)c1ccccc1Cl)c1ccncc1 | – | 4.78 µM (active)
42 | O=C(CSc1ccc(-c2ccco2)nn1)N1CCCCCC1 | – | 16.9 µM (active)
43 | O=C(NC1CCCCC1)N(c1ccccc1)c1nnc(-c2cccc([N+](=O)[O-])c2)s1 | – | 16.9 µM (active)
44 | COc1ccc(S(=O)(=O)NCCc2csc3nc(-c4ccc(Cl)cc4)nn23)cc1C | -6.04 | –
45 | Cc1cc(C)c(C#N)c(SCC(=O)c2cccs2)n1 | – | 12 µM (active)
46 | CCc1ccc(/C=C/c2c([N+](=O)[O-])c(=O)n(C)c(=O)n2C)cc1 | -27.8 | –
47 | Oc1ccc(Cl)cc1-c1cc(-c2ccco2)[nH]n1 | – | 13.5 µM (active)
48 | CCOC(=O)Cc1csc(NC(=O)/C=C/c2ccco2)n1 | – | 4.26 µM (active)
49 | CN1CCN(S(=O)(=O)c2ccc(Sc3nnnn3-c3ccccc3)c([N+](=O)[O-])c2)CC1 | -15.7 | –
50 | O=c1oc2ccccc2cc1-c1csc(Nc2ccc(O)cc2)n1 | – | 1.35 µM (active)

Row | Structure (SMILES) | activity, negative = inhibition [%] | Potency
51 | C/C(=N\NC(=O)c1cccc(S(=O)(=O)N2CCCC2)c1)c1ccco1 | -17.4 | –
52 | CSc1nnc(-c2ccco2)c(-c2ccco2)n1 | – | 4.78 µM (active)
53 | Cc1ccc2c(N)c(C(=O)c3ccccc3)sc2n1 | – | 9.53 µM (active)
54 | Oc1ccc(CNc2ccccc2O)cc1 | – | 12 µM (active)
55 | Clc1cccc(Cc2c(-c3ccco3)nc3c4ccccc4ccn23)c1 | – | 1.9 µM (active)
56 | COc1ccc(Cl)cc1C(=O)O/N=C(\N)c1ccncc1 | -28.3 | –
57 | Cc1ccc(S(=O)(=O)c2nc(S(C)(=O)=O)sc2N2CCCCC2C)cc1 (centres undefined) | 3.09 | –
58 | Cc1ccc(Cc2c(-c3ccco3)nc3c4ccccc4ccn23)cc1 | – | 0.239 µM (active)
59 | COc1ccccc1-c1nnc(NC(C)=O)s1 | – | 2.69 µM (active)
60 | FC(F)(F)c1nnc2c(Sc3ccccn3)nc3ccccc3n12 | -5.64 | –
61 | O=C(c1ccc(S(=O)(=O)Cc2ccccc2Cl)c([N+](=O)[O-])c1)N1CCOCC1 | -6.47 | –
62 | O=C(CN1CCS(=O)(=O)CC1)N/N=C/c1cccc(C(F)(F)F)c1 | 5.95 | –
63 | CC1Sc2n(c3ccccc3[n+]2C)N=C1c1ccccc1 (centres undefined) | -0.681 | –
64 | COc1cc2c(cc1OC)/C(=C/c1ccc(Cl)cc1)C(=O)OC2 | -15.1 | –
65 | COC(=O)c1ccc2nc(-c3cccc(Br)c3)c(CC3CCCCC3)n2c1 | -30 | –
66 | Cc1cc(C)c2c(NC(=S)NC(=O)c3ccccc3)nn(C)c2n1 | 0.252 | –
67 | Cc1cc(C)c(C#N)c(SCC(=O)c2ccccc2)n1 | -6.37 | –
68 | O=C(NC(=S)Nc1cc(C(F)(F)F)ccc1Cl)c1ccccc1 | -18.4 | –
69 | Nc1c(C(=O)Nc2ccccc2Br)sc2nc(-c3cccs3)ccc12 | – | 8.49 µM (active)
70 | Cn1c(/C=C/c2cccc(Br)c2)nc2ccccc2c1=O | – | 10.7 µM (active)
71 | Cn1c(NCC2CCCCC2)nc2cc(-c3ccsc3)sc2c1=O | -9.1 | –
72 | O=C(Nc1cccnc1)C1(F)C(F)(F)C(F)(F)C(F)(F)C(F)(F)C1(F)F | -3.88 | –
73 | O=C(NN=Cc1cccc([N+](=O)[O-])c1)c1cccc2ccccc12 | -21 | –
74 | Cc1nc(/N=C(\N)NC(=O)c2ccccc2)nc2ccccc12 | – | 3.79 µM (active)
